# Insulin prom inh = inhibitors of insulin promoter-driven GFP, primary screen, imaging, TRM-6 cells (human fetal islet line), eGFP reporter, cell count | reporter expression induced with tamoxifen | inhibition, % at 2 µM | 130,000 compounds, 0.9% hits;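 active = inhibition above the mean plus 3 SD, with well images judged a real hit on visual review, cut at about 60% in these data, passing the limit was not always enough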
# Autophagy mod = autophagy modulators in MEF cells, primary screen, imaging, high-content, MEF GFP-LC3. MEF GFP-LC3 puncta imaging; test concentration mostly 10 µM. calls only at 10 µM (by protocol). 190,000 compounds, 0.98% hits. AID 463193, 2010;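 active = percentage of spot-positive cells more than 3 SD above its plate mean, without a fluorescence outlier flag or 80% toxicity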;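 note: spot-positive cell cutoff set from DMSO-treated cells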
# Insulin prom up = insulin promoter activators in MIN6 cells, imaging, high-content screening, mouse beta cells; AID 1625, 2009; 190,000 compounds, 0.3% hits; z-score at 5 µM; MIN6 insulin promoter-GFP reporter; hits give high values;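 active = z-score above 3 at 5 µM with at least 500 cells counted in the well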
# PTEN del growth = growth suppression of PTEN-null HCT116, primary screen, cell-based, CellTiter-Glo. 140,000 compounds, 1.2% hits. viability, % at 10 µM. HCT116 PTEN-null viability, 60 h; hits give low values;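 active = viability at or below a set limit, 4 SD under the median of all tested compounds, cut at about 3.7% in these data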;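 note: PTEN knockout HCT116 line with beta catenin targeted HCT116 as companion control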
# HCT116 bCat-KO = primary screen for growth suppressors in beta-catenin knockout HCT116 cells (colon tumor, human) | HCT116 beta-catenin knockout viability, CellTiter-Glo, 60 h; hits give low values | viability, % at 10 µM | 140,000 compounds, 1.5% hits;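 active = viability at or under a set limit, the compound median less 4 SD, cut at about 6% in these data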;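 note: 0% = Hyamine 1622 control at 20 µM and 100% = untreated cell control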
# Lmaj promast = Leishmania major promastigote growth inhibition, primary screen; Leishmania major promastigotes, resazurin fluorescence viability; 200,000 compounds, 9% hits; AID 1063, 2008; inhibition, % at 10 µM; in the data active = inhibition above about 50%;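 note: promastigotes grown with compound for 44 hours at 28 °C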
# * marks the source's active call; other numbers are inactive results; i = inactive; · = no result given; + = active, no number. In the library only some 9.6% were active in any assay of this set; here they are far more common.
SMILES,Insulin prom inh,Autophagy mod,Insulin prom up,PTEN del growth,HCT116 bCat-KO,Lmaj promast
COc1ccc(-c2csc(N(C)C(=O)c3cccs3)n2)cc1,·,i,-0.52,·,·,-10
Cc1nn(Cc2cccc(C(=O)Nn3cc([N+](=O)[O-])cn3)c2)c(C)c1[N+](=O)[O-],-17,i,0.04,100,93,-10
COc1ccc(CN2CCN(S(=O)(=O)c3ccccc3)CC2)c(OC)c1,·,i,-0.9,78,80,11
O=C(O)CCC(=O)Nc1ccc(S(=O)(=O)NCCc2ccccc2)cc1,·,·,0.27,·,·,·
CN(c1ccc(F)cc1)S(=O)(=O)c1ccc2[nH]cc(C(=O)O)c(=O)c2c1,·,i,0.06,99,98,-8
O=C(Nc1ccc(N2CCCC2)cc1)C(Cl)c1ccccc1 (centres undefined),5,i,0.17,92,72,99*
COc1ccc(S(=O)(=O)n2nc(OC(=O)c3ccccc3Br)cc2N)cc1,-38,i,0.31,88,91,3
COc1ccc(CNC(=O)Cn2cncn2)cc1OC,89*,i,0.16,·,·,-8
Cc1ccc(Nc2nc(Nc3ccc(C)cc3)nc(SC3=NCCS3)n2)cc1,48,i,-1.1,3.5*,4.2*,26
Cc1cc(C)cc(NC(=O)CSc2nc3c(oc4ccccc43)c(=O)n2-c2ccccc2)c1,0,i,-1.1,95,89,61*
COc1ccc(S(=O)(=O)N(C(=O)c2ccco2)c2cc3sc(=O)oc3c3ccccc23)cc1,-4,i,-0.96,93,80,99*
CCn1nnnc1-c1ccc(OC)c(S(=O)(=O)Nc2ccc(C)c(C)c2)c1,-34,i,2.1,103,114,99*
O=C(C1CCN(S(=O)(=O)N2CCC3(CC2)OCCO3)CC1)N1CCc2ccccc2C1,-27,i,-0.38,89,80,-1
O=c1c2ccccc2nc(-c2cccc(Cl)c2)n1O,-20,i,-0.25,73,64,-11
Cc1ccc(NS(=O)(=O)c2cc(OCC(N)=O)c(C)cc2Cl)cc1,0,i,-0.04,97,93,79*
CCOC(=O)N1CCN(C(=O)CNC(=O)Cn2cnc3ccccc3c2=O)CC1,36,i,0.09,·,·,0
N#C/C(=C/c1ccc(-c2cc([N+](=O)[O-])ccc2Cl)o1)C(N)=O,·,·,0.42,·,·,·
Cc1c(N=C2C(=O)Nc3ccccc32)c(=O)n(-c2ccccc2)n1C,·,i,0.17,102,94,-7
COc1ccc(-n2nc([N+](=O)[O-])c(=NCCCN3CCCC3=O)n2O)cc1,·,i,-0.45,·,·,37
CCS(=O)(=O)N1CCN(c2ccnc3cc(Cl)ccc23)CC1,·,·,0.39,·,·,·
CC1=NN(c2ccc(C)c(C)c2)C(=O)/C1=C/c1ccc2c(c1)n(C)c(=O)n2C,-46,i,-0.15,72,69,97*
Cc1ccc(S(=O)(=O)c2nc(-c3cccs3)oc2NCCCN(C)C)cc1,-58,i,-5.5,92,76,98*
COc1ccc(/C=N/NC(N)=S)cc1,·,·,0.18,·,·,·
COc1cc(CC(NC(C)=O)C(=O)NC2CCN(C(=O)c3cc(OC)c(OC)c(OC)c3)CC2)cc(OC)c1 (centres undefined),6,i,-0.18,·,·,2
COc1cc2c(cc1OC)C(SC)=NC(C)(C)C2,-19,i,-0.8,12,2.2*,45
SMILES,Insulin prom inh,Autophagy mod,Insulin prom up,PTEN del growth,HCT116 bCat-KO,Lmaj promast
CCC(=O)OCCNc1cc(Sc2nc3ccccc3[nH]2)c2nonc2c1[N+](=O)[O-],-37,i,0.21,1.5*,1.7*,38
CCC(C)(C)n1nnnc1C(c1cc2ccc(OC)cc2[nH]c1=O)N1CCc2ccccc2C1 (centres undefined),15,i,-0.69,2.9*,10,100*
COc1ccccc1C(=O)Nc1ccc(N2CCN(S(C)(=O)=O)CC2)cc1,-37,i,0.76,105,92,56*
CC(Sc1nc(NCc2ccccc2)nc(N2CCOCC2)n1)C(=O)Nc1ccccc1 (centres undefined),-8,i,-1.6,75,65,7
CCCC(C)NC(=S)Nc1cc(C)cc(C)c1 (centres undefined),0,i,-2.2,·,·,76*
OC(COc1cccc2ccccc12)CN1CCN(c2ccccc2)CC1 (centres undefined),·,·,0.68,·,·,·
Cc1ccc(NC(=O)CN(C)S(=O)(=O)c2cccs2)cc1F,74*,i,0.01,85,89,8
COC(=O)c1sc2ncn(N)c(=O)c2c1C,·,·,-0.2,·,·,·
CC(O)CNCCOc1ccccc1OCc1ccccc1 (centres undefined),·,i,-0.25,·,·,88*
CCCCN(C)CCCNC(=O)C1CC(=O)N(Cc2ccc(OC)cc2)C1 (centres undefined),-62,i,-0.55,102,95,-3
COc1ccc(C(=O)Oc2cccc3cccnc23)cc1[N+](=O)[O-],·,i,-0.01,·,·,93*
CC(=O)Nc1ccccc1C(=O)N1CCN(c2cccc(C)c2C)CC1,·,i,0.36,·,·,-5
CCc1ccc2[nH]c(=O)c(C(c3nnnn3Cc3ccc(OC)cc3)N3CCOCC3)cc2c1 (centres undefined),-9,i,0.24,93,90,4
COc1ccc(/C=C/C(=O)NC(=S)NNC(=O)c2ccco2)cc1OC,·,·,-1.1,·,·,·
CCc1ccc2nc3sc(C(=O)N4CCc5ccccc54)c(N)c3cc2c1,·,+,4.9*,59,65,-3
COc1ccccc1NC(=S)N(Cc1ccc(C)cc1)Cc1cccnc1,-47,i,-1.3,·,·,6
COc1cccc(/C=C/C(=O)c2ccc(NS(=O)(=O)c3ccc(C)cc3)cc2)c1,·,i,-0.12,95,101,99*
CCCCC(O)(CCN1CCOCC1)c1ccc(Cl)cc1 (centres undefined),-50,i,·,75,73,76*
COc1ccccc1N1CCN(C(=S)Nc2cccc(C)c2)CC1,50,i,·,·,·,1
COc1cccc(C(=O)/C=C/Nc2ccc(S(=O)(=O)Nc3cccc(C(C)=O)c3)cc2)c1,2,i,-2,19,18,82*
C=CCSc1nnc(NC(=O)c2cccc(S(=O)(=O)N3CCOCC3)c2)s1,67,i,3.2*,100,102,-1
COc1cc(CCC(=O)Nc2cc(C)cc(C)c2)cc(OC)c1OC,55,i,0.99,·,·,-4
COc1ccc(CCN(C)C(=O)CSc2ncnc3sccc23)cc1OC,-29,i,-0.1,·,·,-3
CC(=O)N/C(=C\c1ccc(F)cc1)C(=O)N(C)C,6,i,0.01,100,99,-3
